Our source for the Potency and max response values is PubChem BioAssay (Tox21).

Values joined by “and” are separate entries in the source; they are usually repeats but may differ in a detail not shown here. Equal values may be shown once. Records with an inconclusive call do not appear. More than one record can exist for a structure, and the calls need not agree. Active and inactive are the calls of the source. Calls follow the shape of the dose curve; as a rule, active = well fitted curve in the direction sought with a large enough effect in the repeat runs; inconclusive = weak or mixed curves; inactive = no such curve, though single readings can be large; an effect the other way counts as inactive or inconclusive.

Experiment [1] can be described thus: qHTS RealTime-Glo MT Cell Viability Assay in HepG2 cells - 40 hour (AID 1224870). Also: nearly all actives have a fitted effect of over 50% in size. Also: potency is read from the fitted curve at half-maximal effect. The gist of the method:
(§1)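 HepG2 cells mixed with RealTime-Glo MT reagents (NanoLuc plus cell-permeant prosubstrate) were seeded at 600 cells/well, incubated 5 h at 37 C/5% CO2, then pinned with compounds in DMSO; nonlytic luminescence tracked viability during 40 h treatment.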

Experiment [2] in a line: A CellTox Green Cytotoxicity Assay to monitor cytotoxicity in HEK293 cells - 40 hour (AID 1224871). Also: nearly all actives have a fitted effect of over 45% in size. Also: potency is read from the fitted curve at half-maximal effect. The gist of the method: (§2)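 Cells (HEK293, 600/well) and dye reagent are dispensed together. After 5 h at 37 C, 23 nL compound is pinned in. Plates stay at 37 C for 40 h with fluorescence read at 0h, 8h, 16h, 24h, 32h and 40h.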
The nature of experiment [3]: qHTS RealTime-Glo MT Cell Viability Assay in HEK293 cells - 16 hour (AID 1224872). Also: nearly all actives have a fitted effect of over 50% in size. Also: potency is read from the fitted curve at half-maximal effect. The gist of the method: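 Luminescence generated by NanoLuc from substrate produced by living HEK293 cells served as the viability signal. Each value reflects the reading at its stated time point during continuous 40 h compound exposure at 37 C.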
In general terms: Quantitative high-throughput screening tests each substance at several concentrations.

The nature of experiment [4]: qHTS RealTime-Glo MT Cell Viability Assay in HepG2 cells - 8 hour (AID 1224873). Also: nearly all actives have a fitted effect of over 55% in size. Also: potency is read from the fitted curve at half-maximal effect. The gist of the method: as §1
Experiment [5] can be described thus: qHTS RealTime-Glo MT Cell Viability Assay in HEK293 cells - 40 hour (AID 1224874). Also: nearly all actives have a fitted effect of over 50% in size. Also: potency is read from the fitted curve at half-maximal effect. The following applies: RealTime-Glo luminescence; max response: stronger effect = lower value. The method in brief: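 Real-time viability in HEK293: signal arises when living cells convert a prosubstrate for NanoLuc in the medium, so luminescence tracks viable cell number. Compound (23 nL, DMSO) added 5 h post-seeding; kinetic reads at 0–40 h, 37 C.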

The nature of experiment [6]: A CellTox Green Cytotoxicity Assay to monitor cytotoxicity in HEK293 cells - 24 hour (AID 1224875). Also: series mostly up to about 77 µM; nearly all actives have a fitted effect of over 45% in size. The gist of the method:
as §2

The nature of experiment [7]: A CellTox Green Cytotoxicity Assay to monitor cytotoxicity in HepG2 cells - 16 hour (AID 1224876). Also: nearly all actives have a fitted effect of over 45% in size. Also: potency is read from the fitted curve at half-maximal effect. The method in brief:
(§3)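 Cells and non-lytic dye reagent are dispensed together (600 HepG2 cells/well) and incubated 5 h before DMSO compound transfer. Kinetic fluorescence is then recorded in the same wells during 40 h at 37 C.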

A short description of experiment [8]: qHTS RealTime-Glo MT Cell Viability Assay in HepG2 cells - 32 hour (AID 1224877). Also: nearly all actives have a fitted effect of over 55% in size. Also: potency is read from the fitted curve at half-maximal effect. The gist of the method: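 Tox21 10K library screened in qHTS format on HepG2 cells carrying RealTime-Glo reagents. Compounds were added after a 5 h preincubation, and the luminescent signal from continuous culture was measured repeatedly during 40 h treatment.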
The nature of experiment [9]: A CellTox Green Cytotoxicity Assay to monitor cytotoxicity in HepG2 cells - 24 hour (AID 1224878). Also: nearly all actives have a fitted effect of over 45% in size. Also: potency is read from the fitted curve at half-maximal effect. The gist of the method:
as §3

Experiment [10] in a line: A CellTox Green Cytotoxicity Assay to monitor cytotoxicity in HepG2 cells - 40 hour (AID 1224879). Also: nearly all actives have a fitted effect of over 40% in size. Also: potency is read from the fitted curve at half-maximal effect. The gist of the method: as §3
% is scaled to controls: 0 for no effect and ±100 for the full control effect.

As for `O=C(c1cc(O)c(O)c(O)c1)c1ccc(O)c(O)c1O`, the Potency entry in experiment [1], in experiment [2], in experiment [3], in [4], in experiment [6] and in experiment [7] was “inactive” each time. For the same compound, the Potency result in experiment [8], in experiment [9] and in [10] was “inactive” each time. Also, the max response in [5] is -21.1% (inactive) and -21.4% (inactive) and -9.65% (inactive).
For the compound `Oc1ccc2ccccc2c1N=Nc1ccccc1`, the Potency result in experiment [1], in experiment [2], in experiment [3], in experiment [4], in experiment [6] and in [7] was “inactive” in each case. Further, the Potency entry in experiment [8], in [9] and in experiment [10] was “inactive” in each case. The max response in [5] is 32.3% (inactive).
Turning to `C=C(C)C(=O)OCCC[Si](OC)(OC)OC`, the Potency entry in experiment [1], in experiment [2], in [3], in experiment [4], in experiment [6] and in experiment [7] was “inactive” each time. The Potency result in experiment [8], in [9] and in experiment [10] was “inactive” each time. Further, the max response in experiment [5] was 1.98% (inactive) and 0.0703% (inactive).
As to `COC(=O)c1ccc(C(=O)OC)cc1`, the Potency entry in experiment [1], in experiment [4], in experiment [6], in experiment [7] and in experiment [8] was “inactive” throughout. Besides, the Potency was 15.7 µM (active) and inactive in experiment [2]; 35.1 µM (active) and inactive in experiment [3]; 35.1 µM (active) in experiment [5]; 22.2 µM (active) and inactive in experiment [9]; 22.2 µM (active) and inactive in [10]. In addition, the max response in experiment [5] was 0.23% (inactive).
On to `O=C1O[C@H](CO)[C@@H](O)[C@H](O)[C@H]1O`, for which the Potency entry in experiment [1], in experiment [2], in experiment [3], in experiment [4], in [6] and in experiment [7] was “inactive” each time. Besides, the Potency entry in [8], in experiment [9] and in experiment [10] was “inactive” throughout. For the same compound, the max response in [5] was 1.84% (inactive) and 0.71% (inactive).
Regarding `CC(C)(CO)COC(=O)C(C)(C)CO`, the Potency result in experiment [1], in experiment [2], in experiment [3], in experiment [4], in [6] and in experiment [7] was “inactive” each time. The Potency entry in experiment [8], in experiment [9] and in experiment [10] was “inactive” each time. For the same compound, the max response in experiment [5] is 0.943% (inactive) and 3.19% (inactive).
Take `Nc1nc2ncc(CNc3ccc(C(=O)N[C@@H](CCC(=O)O)C(=O)O)cc3)nc2c(=O)[nH]1`: the Potency result in experiment [1], in experiment [2], in [3], in experiment [4], in experiment [6] and in experiment [7] was “inactive” in each case. Besides, the Potency entry in [8], in experiment [9] and in experiment [10] was “inactive” each time. Further, the max response in [5] was 21.4% (inactive) and 0.94% (inactive).
For the compound `CC1(C)CC(N=C=O)CC(C)(CN=C=O)C1` (stereo not drawn), the Potency result in [1], in experiment [2], in experiment [3], in [4], in experiment [6] and in [7] was “inactive” each time. Further, the Potency result in [8], in [9] and in [10] was “inactive” each time. In addition, the max response in [5] was 8.76% (inactive) and 2.25% (inactive).
With `CCCCOCCOCCOC(=O)CCCCC(=O)OCCOCCOCCCC`, the Potency result in experiment [1], in [2], in [3], in [4], in experiment [6] and in [7] was “inactive” in each case. In addition, the Potency entry in experiment [8], in [9] and in experiment [10] was “inactive” each time. In addition, the max response in experiment [5] was 3.67% (inactive) and 5.42% (inactive).
As for `Oc1ccc(OCc2ccccc2)cc1`, the Potency entry in experiment [1], in experiment [2], in [4], in experiment [6], in [7] and in experiment [8] was “inactive” throughout. The Potency result in [9] and in [10] was “inactive” in each case. The Potency in [3] was 957 nM (active) and inactive; in [5] it was 1.2 µM (active). The max response in [5] is -10.3% (inactive).
Turning to `CC(=O)CCc1ccccc1`, the Potency result in [1], in experiment [2], in [3], in experiment [4], in [6] and in experiment [7] was “inactive” each time. Moreover, the Potency result in experiment [8], in experiment [9] and in experiment [10] was “inactive” in each case. Moreover, the max response in [5] is 1.52% (inactive) and -3.07% (inactive).
For `Cc1cc(O)cc(C)c1Cl`, the Potency entry in experiment [1], in [2], in [3], in experiment [4], in experiment [6] and in [7] was “inactive” each time. For the same compound, the Potency entry in experiment [8], in experiment [9] and in [10] was “inactive” in each case. Also, in [5], the max response is -8.32% (inactive) and -0.996% (inactive).
Regarding `CCCCC(CC)COC(=O)CCCCCCCC(=O)OCC(CC)CCCC` (stereo not drawn), the Potency entry in experiment [1], in experiment [4] and in experiment [8] was “inactive” throughout. Moreover, the Potency in [2] is 49 µM (active) and inactive; in [3], 24.5 µM (active) and inactive; in [5], 4.9 µM (active); in experiment [7], 49 µM (active); in [9] it was 49 µM (active); in experiment [10], 43.6 µM (active). The max response in experiment [5] is 4.32% (inactive).
Consider `Cc1ccc(N)c(S(=O)(=O)O)c1`, for which the Potency result in experiment [1], in experiment [2], in [3], in experiment [4], in [6] and in [7] was “inactive” throughout. In addition, the Potency entry in experiment [8], in experiment [9] and in experiment [10] was “inactive” each time. Moreover, the max response in experiment [5] was -4.11% (inactive) and 2.65% (inactive).
As to `NCCc1ccc(O)c(O)c1`, the Potency entry in experiment [1], in experiment [2], in experiment [3], in experiment [4], in [6] and in [7] was “inactive” throughout. Besides, the Potency entry in experiment [8], in experiment [9] and in experiment [10] was “inactive” each time. Also, the max response in experiment [5] is -0.912% (inactive) and 5.76% (inactive).
In the case of `CCCCCCCCCCCCN`, the Potency entry in experiment [1] is “inactive and 34.7 µM (active)”; in experiment [2], “inactive and 49 µM (active)”; in [3], “inactive and 38.9 µM (active)”; in [4] it was “inactive and 21.9 µM (active)”; in [5], 43.6 µM (active); in [7] it was “inactive and 19.5 µM (active)”. Moreover, the Potency entry is “inactive and 24.5 µM (active)” in [8]; “inactive and 19.5 µM (active)” in [9]; “inactive and 21.9 µM (active)” in [10]. Besides, in [5], the max response is 3.89% (inactive) and -9.66% (inactive).
In the case of `O=S(=O)(Oc1ccc(Cl)cc1Cl)c1ccccc1`, the Potency entry in [1], in experiment [2], in [3], in experiment [4], in experiment [6] and in experiment [7] was “inactive” throughout. Further, the Potency result in [8], in [9] and in [10] was “inactive” throughout. Also, the Potency in [5] was 14 µM (active). Besides, in experiment [5], the max response was -21.1% (inactive).
Turning to `Nc1cc(-c2ccncc2)c[nH]c1=O`, the Potency result in experiment [1], in [2], in experiment [3], in [4], in experiment [6] and in experiment [7] was “inactive” each time. Also, the Potency entry in [8], in experiment [9] and in experiment [10] was “inactive” each time. Also, the max response in [5] was -8.6% (inactive) and 7.61% (inactive).
Turning to `C=C(C#N)C(=O)OCC`, the Potency entry in experiment [1], in experiment [2], in experiment [3], in [4], in experiment [6] and in experiment [7] was “inactive” each time. Moreover, the Potency entry in experiment [8], in experiment [9] and in experiment [10] was “inactive” throughout. Moreover, in experiment [5], the max response was -3.09% (inactive) and 0.0188% (inactive).
